Shown are actives, neighbours in structure and some others; about 1.7% of the full set was active somewhere.
V-ATPase pH = yeast V-ATPase proton transport regulation by pHLuorin | S. cerevisiae, pHLuorin cytosolic pH fluorescence | response, % at 10 µM | hit rate 0.37% among 350,000 | AID 504577; in the data active = response mostly above about 7.3%, no sharp cut-off; inactive = mostly below about 5.4%; also: actives read high
MOR-DOR ag = agonists of human mu-delta opioid receptor heterodimerization. cells, OPRM1-OPRD1 heterodimerization, luminescence. activation, % at 9.3 µM. hit rate 0.3% among 340,000; in the data active = activation above about 18%;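 also: 0% = vehicle-treated cells and 100% = reference agonist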
HTR5A inv ctr = counter-screen for OPRM1-OPRD1 inverse agonists: human HTR5A inverse agonism | P47898 | HTR5A cell line, luminescence | inhibition, % at 9.3 µM | hit rate 0.083% among 340,000; in the data active = inhibition mostly above about 23%, no sharp cut-off; inactive = mostly below about 18%;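 also: 0% = cells with DMSO and 100% = no-cell wells with DMSO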
Target sequence (P47898 whole entry, looked up): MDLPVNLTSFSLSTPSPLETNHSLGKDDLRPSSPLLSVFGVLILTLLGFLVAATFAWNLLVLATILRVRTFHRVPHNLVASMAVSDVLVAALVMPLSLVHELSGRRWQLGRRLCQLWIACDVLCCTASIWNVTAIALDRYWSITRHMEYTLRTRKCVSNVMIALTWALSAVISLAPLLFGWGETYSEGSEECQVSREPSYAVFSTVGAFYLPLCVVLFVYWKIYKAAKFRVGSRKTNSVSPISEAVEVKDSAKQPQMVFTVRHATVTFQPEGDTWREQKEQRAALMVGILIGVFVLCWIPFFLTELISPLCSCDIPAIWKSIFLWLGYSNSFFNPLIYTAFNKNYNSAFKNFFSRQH
beta cell repl = MIN6 beta-cell proliferation induction; MIN6 cells proliferation, ATPlite luminescence, 48 h; cells starved in 0.2% serum; 100% = growth in 10% serum; proliferation, % at 10 µM; hit rate 0.29% among 330,000;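 active = compounds whose signal lies at least 3.5 SD above the mean of all wells on their plate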;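 also: 0% = DMSO-treated cells in low-serum medium and 100% = 10% serum control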
HTR5A ag = activates human HTR5A in OPRM1-OPRD1 agonist counter-screen | activation, % at 9.3 µM | P47898 | HTR5A agonist assay, luminescence, cell-based | hit rate 0.61% among 340,000; in the data active = activation mostly above about 9.5%, no sharp cut-off; inactive = mostly below about 7.6%;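 also: 0% = cells with vehicle only and 100% = reference agonist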
MOR-DOR inv ag = inverse agonists of human mu-delta opioid receptor heterodimerization; hit rate 0.21% among 340,000; inhibition, % at 9.3 µM; P35372+P41143; cell-based MOR-DOR heterodimer luminescence, inverse agonism; in the data active = inhibition above about 22%, passing the limit was not always enough;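 also: 0% = cells with DMSO and 100% = wells without cells with DMSO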
* marks the source's active call; other numbers are inactive results; . = no result given.

SMILES	V-ATPase pH	MOR-DOR ag	HTR5A inv ctr	beta cell repl	HTR5A ag	MOR-DOR inv ag
CC[n+]1ccc(/C=C/c2ccc(N(C)C)cc2)c2ccccc21	3	-6	34*	.	-14	27
O=C(NCc1ccco1)c1ccc(C(=O)NCc2ccco2)s1	-4	-2	-7	-2	10*	10
c1coc(CSSCc2ccco2)c1	9.5*	-2	4	-5	7	6
O=C(c1cc(F)ccc1F)N1CCC(N2CCC(C(=O)N3CCCC3)CC2)CC1	0	-2	13	4	-4	12
CC(C)CCNC(=O)C1CCN(S(=O)(=O)c2ccc3c(c2)CC(C)N3C(=O)C2CCC2)CC1 (stereo not drawn)	-4	-1	-11	-3	3	3
O=C(OCC(=O)N1CCN(c2ccccc2)CC1)c1cccs1	-5	-2	4	3	-2	10
COc1ccc(OCC(O)CNC(=O)Nc2ccc(F)cc2)cc1 (stereo not drawn)	0	-3	-14	2	-1	15
CCCc1nc2ccc(NC(C)=O)cc2c(=O)n1Cc1ccc(Cl)cc1	0	0	-27	-1	10*	-2
CCOc1ccc(NC(=O)c2ccc(NC(=S)NC3CCCCC3)cc2)cc1	-2	11	-27	-5	9.9*	-56
COc1ccc2[nH]cc(CCn3ccc(=O)c(C)c3C)c2c1	2	-2	5	0	11*	11
Nc1ccc2ncccc2c1N	-1	-1	8	.	4	3
O=C1Nc2ccccc2/C1=N/N=C/c1cccc(O)c1	2	-1	19	-2	3	5
COc1ccc(NC(=O)N2CCCC(c3nc(-c4ccc(C(C)C)cc4)no3)C2)cc1 (stereo not drawn)	4	7	-39	-6	12*	-38
CCN(CCn1cccn1)Cc1nc(-c2ccccc2)no1	0	0	1	-3	0	0
CC1Nc2ncnc(N3CCN(c4ccccn4)CC3)c2N(Cc2ccccc2)C1=O (stereo not drawn)	2	-10	43*	-5	-14	45*
O=C(NCC(=O)N1CCN(S(=O)(=O)c2ccccc2F)CC1)c1ccc2c(c1)OCO2	2	-2	-31	-1	12*	12
CC(=O)c1cn(-c2ccc(Cl)cc2)c(=O)n(Cc2ccc(F)cc2)c1=O	1	1	11	0	-4	-3
COc1ccc2[nH]cc(CCNC(=O)c3ccc4ccccc4n3)c2c1	-4	-1	-52	-2	14*	4
COc1cccc2cc(C(=O)N3CCc4ccccc43)c(=O)oc12	4	-4	14	-1	-2	19
CCN(CC)C(=O)CSc1ncnc2sc(-c3ccccc3)cc12	.	2	-8	-5	9.3*	-11
CCc1c(C)nc2ncnn2c1N1CCCC(C(=O)Nc2ccc(NC(C)=O)cc2)C1 (stereo not drawn)	.	2	-26	-1	13*	-10
CC(C)CSc1nc2c(c(=O)[nH]c(=O)n2C)n1CC(O)COc1cccc2ccccc12 (stereo not drawn)	0	6	-29	.	13*	-32
O=C(COC(=O)c1ccc(F)cc1F)Nc1ccc(S(=O)(=O)N2CCOCC2)cc1	3	.	.	.	.	.
CCOC(=O)c1[nH]c2ccc(OC)cc2c1NC(=O)CN1CCSCC1	25*	2	-14	0	-1	-9
O=C(CSc1nc(=O)n(CCCN2CCOCC2)c2c1CCC2)Nc1ccc([N+](=O)[O-])cc1	-1	-4	25	0	-1	20
SMILES	V-ATPase pH	MOR-DOR ag	HTR5A inv ctr	beta cell repl	HTR5A ag	MOR-DOR inv ag
Cc1ccc2nc(N3CCN(C(=O)c4ccco4)CC3)c3nncn3c2c1	-4	-2	-15	0	-2	10
O=C1c2ccccc2C(=O)C1Cc1cccc2ccccc12	289*	0	-3	-1	0	-1
CC(C)(C)c1ccc(S(=O)(=O)NNC(=O)c2cc3ccccc3[nH]2)cc1	3	15	-48	-4	13*	-73
O=C(Nc1cccc(S(=O)(=O)N2CCCCC2)c1)c1ccc(S(=O)(=O)C(F)F)cc1	4	0	-4	-4	12*	-1
O=S(=O)(SC1=NCCN1)c1ccccc1	-2	-2	-3	.	1	11
O=C(CN(C1CCCCC1)S(=O)(=O)c1ccccc1)NCC1CCCO1 (stereo not drawn)	-1	-1	-21	0	7	4
COc1ccc2c(CC(=O)Nc3ccccc3OC)coc2c1	-1	-3	3	-2	-1	17
COCCn1c(N)c(C(=O)NS(=O)(=O)c2ccc(C)cc2)c(=O)[nH]c1=O	-1	-1	-29	-3	11*	5
COc1cccc(-c2c(C(=O)N/N=C(\C)COc3ccccc3)nnn2-c2nonc2N)c1	3	-2	9	4	-2	9
CCCNC(=O)Cn1c(=O)oc2cc(S(=O)(=O)N3CC(C)CC(C)C3)ccc21 (stereo not drawn)	-1	-2	-41	-2	11*	8
CCN(CC)CCCOC(=O)C1(c2ccccc2)CCCC1	-1	3	15	1	0	-14
Cc1cc(CC(=O)O)n(C)c1C(=O)c1ccc(Cl)cc1	3	-2	-40	2	9.7*	13
O=c1n(-c2ccccc2)c(=O)n2n1CCC2	1	-2	10	0	10*	13
CS(=O)(=O)N(CC(=O)Nc1ccccc1C(=O)N1CCOCC1)c1ccc(F)c(Cl)c1	16*	0	-3	4	1	-3
CC12CCC(C(=O)N(CSC(=S)N/N=C\c3ccccc3)C1=O)C2(C)C (stereo not drawn)	-4	1	-11	-2	10*	-4
CCn1c(=S)sc2c(=O)[nH]c(SCC(=O)Nc3cc(OC)ccc3OC)nc21	-1	0	-4	1	4	2
Nc1ccc(-c2c3ccc(=O)cc-3oc3cc(O)ccc23)c(C(=O)O)c1	-1	-6	17	-1	-5	32*
CCOC(=O)c1sc(NC(=S)NC(=O)c2ccco2)nc1C	-5	-4	-18	-2	-3	20
CCC(CC)C(=O)Nc1cccc(SC)c1	.	.	.	-4	.	.
CCCC(=O)Nc1c2c(nn1-c1ccccc1)CSC2	1	-1	-14	4	4	5
COc1ccc(NS(=O)(=O)c2cccc(C(=O)NNC(=O)CNC(=O)c3ccccc3)c2)cc1	2	-1	6	-3	4	4
CC(=O)Nc1ccc(CN2CCC(CO)(CCOc3ccccc3)CC2)cc1	1	4	-6	1	2	-18
COc1ccc(Cl)cc1NC(=S)NCc1ccccn1	-3	-3	3	0	2	15
CC(C)CC1NC(=O)N(CC(=O)Nc2ccc3c(c2)OCCO3)C1=O (stereo not drawn)	0	-3	-19	-1	11*	10
COC(=O)C1=C(C)N(Cc2ccccc2)C(=NCc2cccc(Cl)c2)N[C@H]1c1cccc(F)c1	6	28*	-8	-6	3	-154
Cc1c(-c2ccc(Cl)cc2)[n+](=O)c2c(n1[O-])CCCC2	4	-2	-17	-1	4	11
O=C(N/N=C/c1cc(Cl)ccc1O)c1ccccc1Br	7	5	-35	-6	12*	-35

Assay outcomes from PubChem.
